For 21 compounds, activity, negative = inhibition and Potency results are on record in PubChem BioAssay (NCATS).

A short description of experiment [1]: qHTS profiling for inhibitors of Plasmodium falciparum proliferation (AID 504749).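 As to activity, negative = inhibition: 0% = DMSO vehicle and full inhibition = artemisinin control.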 As to all read-outs here: nearly all actives have a fitted effect of over 60% in size. The settings on record: P. falciparum in erythrocytes, SYBR Green DNA, 72 h; for activity, negative = inhibition: at 28.7 µM (top of the series). In short, it runs like this: (§1)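 Three-day growth assay of blood-stage parasites in erythrocytes (0.3% parasitemia, 2.5% hematocrit) at 37 C, 5% CO2, quantified by SYBR Green DNA staining after overnight detergent lysis.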
(Quantitative high-throughput screening tests each substance at several concentrations.)

Experiment [2] concerns 3D7. The description is as above. The settings on record: P. falciparum in erythrocytes, SYBR Green DNA, 72 h; series mostly up to 28.7 µM. In short, it runs like this:
as §1

Experiment [3] deals with 7G8. The description is as above. The settings on record: P. falciparum in erythrocytes, SYBR Green DNA, 72 h; series mostly up to 28.7 µM. Put shortly:
as §1

Experiment [4] deals with AA1029. The description is as above. The settings on record: P. falciparum in erythrocytes, SYBR Green DNA, 72 h; series mostly up to 28.7 µM. Put shortly:
as §1

In experiment [5] the test system is AS120. The experiment is described as above. The settings on record: P. falciparum in erythrocytes, SYBR Green DNA, 72 h; series mostly up to 28.7 µM. In short, it runs like this:
as §1

Experiment [6] has as its system ATS189. Described as above. The settings on record: P. falciparum in erythrocytes, SYBR Green DNA, 72 h; series mostly up to 28.7 µM. Put shortly: as §1
Experiment [7] has as its system ATS95. The experiment is described as above. The settings on record: P. falciparum in erythrocytes, SYBR Green DNA, 72 h; series mostly up to 28.7 µM. In short, it runs like this: as §1
Experiment [8] concerns C2A. The description is as above. The settings on record: P. falciparum in erythrocytes, SYBR Green DNA, 72 h; series mostly up to 28.7 µM. Put shortly: as §1
Experiment [9] concerns CP185. Described as above. The settings on record: P. falciparum in erythrocytes, SYBR Green DNA, 72 h; series mostly up to 28.7 µM. In short, it runs like this: as §1
Experiment [10] concerns CP191. The description is as above. The settings on record: P. falciparum in erythrocytes, SYBR Green DNA, 72 h; series mostly up to 28.7 µM. In short, it runs like this: as §1

Records with an inconclusive call do not appear. A number with no mark means an inactive call. Activity calls are given as the source filed them. Calls follow the shape of the dose curve; as a rule, active = well fitted inhibition curve with a large enough effect; inconclusive = small, poorly fitted or top-dose-only effect; inactive = flat fitted curve, though single readings scatter.
Potency is read from the fitted curve at half-maximal effect.

For the compound `NC(=O)OCCCc1ccccc1`, the results for the activity, negative = inhibition in [1] (parasite line A) and in experiment [1] (parasite line B) were -9.09% and 10.5%, respectively. The Potency result in [2], in experiment [3], in experiment [4], in [5], in [6] and in experiment [7] was “inactive” throughout. Further, the Potency entry in experiment [8], in [9] and in [10] was “inactive” each time.

Regarding `CCS(=O)(=O)C(C)(C)S(=O)(=O)CC`, the activity, negative = inhibition in experiment [1] (parasite line A) is 9.89%; in experiment [1] (parasite line B) it was 19.2%. Besides, the Potency result in [2], in experiment [3], in [4], in experiment [5], in experiment [6] and in experiment [7] was “inactive” each time. Besides, the Potency result in [8], in experiment [9] and in experiment [10] was “inactive” throughout.

Take `CCCCCCCCC(=O)NCc1ccc(O)c(OC)c1`: the values for the activity, negative = inhibition in [1] (parasite line A) and in experiment [1] (parasite line B) were -0.439% and 7.79%, respectively. Moreover, the Potency result in experiment [2], in experiment [3], in [4], in experiment [5], in experiment [6] and in [7] was “inactive” in each case. The Potency result in experiment [8], in experiment [9] and in experiment [10] was “inactive” throughout.

For the compound `O=c1n(Cl)c(=O)n(Cl)c(=O)n1Cl`, the values for the activity, negative = inhibition in experiment [1] (parasite line A) and in experiment [1] (parasite line B) were 0.0387% and 2.68%, respectively. Besides, the Potency entry in experiment [2], in experiment [3], in experiment [4], in experiment [5], in [6] and in experiment [7] was “inactive” each time. Further, the Potency result in experiment [8], in experiment [9] and in experiment [10] was “inactive” in each case.

On to `CN1C(=O)[C@@H](NC(=O)c2cc3ccccc3[nH]2)N=C(c2ccccc2)c2ccccc21`, for which the Potency in experiment [3] is 11.2 µM (active).

Turning to `CCC1(CC)C(=O)NC(=O)NC1=O`, the activity, negative = inhibition in [1] (parasite line A) was -0.0726%; in experiment [1] (parasite line B), 11.2%. Also, the Potency entry in [2], in experiment [4], in experiment [5], in [6], in experiment [7] and in experiment [8] was “inactive” throughout. Also, the Potency entry in [9] and in experiment [10] was “inactive” throughout.

For the compound `Nc1ccc(N)cc1`, the Potency in experiment [2] was 8.91 µM (active).

On to `Oc1ccc2[nH]cc(CCCCN3CC=C(c4ccccc4)CC3)c2c1`, for which, in experiment [3], the Potency is 3.98 µM (active).

With `CC[C@]1(O)CC[C@H]2[C@@H]3CCC4=CCCC[C@@H]4[C@H]3CC[C@@]21C`, the Potency result in experiment [2] is “inactive”. Moreover, the values for the Potency in [3] and in [8] were 7.94 µM (active) and 0.891 µM (active), respectively.

Regarding `C[C@]12Cc3nonc3C[C@@H]1CC[C@@H]1[C@@H]2CC[C@@]2(C)[C@H]1CC[C@]2(C)O`, the activity, negative = inhibition in [1] (parasite line B) is -29.5%. Further, the Potency entry in experiment [2], in [4], in experiment [5], in experiment [6], in [7] and in [8] was “inactive” throughout. The Potency entry in experiment [9] and in [10] was “inactive” in each case.

In the case of `COP(=O)(OC)C(O)C(Cl)(Cl)Cl` (stereo not drawn), the activity, negative = inhibition in [1] (parasite line B) was 2.48%. In addition, the Potency result in [2], in [3], in [4], in [6], in experiment [7] and in experiment [8] was “inactive” throughout. The Potency result in experiment [9] and in [10] was “inactive” throughout.

As for `CCN(CC)CCOC(=O)C(C)(c1ccccc1)c1ccccc1`, the activity, negative = inhibition in experiment [1] (parasite line A) is -27.7%. For the same compound, the Potency entry in experiment [2] and in experiment [8] was “inactive” in each case. For the same compound, the Potency is 5.01 µM (active) in [3] and 4.47 µM (active) in [4].

`COP(=O)(OC)OC=C(Cl)Cl`: the results for the activity, negative = inhibition in [1] (parasite line A) and in experiment [1] (parasite line B) were 5.3% and 13.3%, respectively. The Potency entry in experiment [2], in experiment [4], in [5], in [6], in experiment [7] and in experiment [8] was “inactive” throughout. Besides, the Potency result in [9] and in experiment [10] was “inactive” throughout.

As for `CC(Cc1ccccc1)NCc1ccccc1Cl` (stereo not drawn), the activity, negative = inhibition in experiment [1] (parasite line A) was -0.799%; in [1] (parasite line B), -0.104%. Besides, the Potency entry in experiment [2], in experiment [8] and in experiment [10] was “inactive” each time. Also, the Potency in experiment [3] is 11.2 µM (active).

Turning to `CN1C[C@@H](NS(=O)(=O)N(C)C)C[C@@H]2c3cccc4c3c(cn4C)C[C@H]21`, the activity, negative = inhibition in experiment [1] (parasite line A) was -15.7%; in experiment [1] (parasite line B), -6.34%. In addition, the Potency entry in experiment [2], in experiment [3], in experiment [5], in experiment [6], in experiment [7] and in experiment [8] was “inactive” each time. The Potency entry in experiment [9] and in [10] was “inactive” in each case.

Regarding `C[C@]12CC[C@H]3[C@@H](CC=C4C[C@@H](O)CC[C@@]43C)[C@@H]1CC[C@@H]2O`, the activity, negative = inhibition in [1] (parasite line A) was 1.98%; in [1] (parasite line B), 6.49%. In addition, the Potency result in experiment [2], in experiment [3], in [4], in experiment [5], in experiment [6] and in experiment [7] was “inactive” throughout. In addition, the Potency entry in experiment [8], in experiment [9] and in experiment [10] was “inactive” throughout.

In the case of `O=C1NCN(c2ccccc2)C12CCN(CCCOc1ccc(F)cc1)CC2`, in experiment [1] (parasite line B), the activity, negative = inhibition was -11.5%. The Potency result in [2] was “inactive”. For the same compound, the Potency in experiment [3] is 11.2 µM (active).

Regarding `C#C[C@]1(O)CC[C@H]2[C@@H]3CCC4=CC(=O)CCC4=C3C=C[C@@]21CC`, the Potency was 6.31 µM (active) in [1] (parasite line B); 7.94 µM (active) in [2]; 11.2 µM (active) in [3]; 10 µM (active) in [7]; 3.16 µM (active) in experiment [10].

Consider `CNC(=O)Oc1cccc2ccccc12`, for which the activity, negative = inhibition is -7.78% in experiment [1] (parasite line A) and -8.17% in experiment [1] (parasite line B). The Potency entry in experiment [2], in [4], in experiment [5], in [6], in experiment [7] and in experiment [8] was “inactive” throughout. In addition, the Potency entry in [9] and in experiment [10] was “inactive” throughout.

As to `C=CCOC(Cn1ccnc1)c1ccc(Cl)cc1Cl` (stereo not drawn), the Potency in experiment [1] (parasite line B) was 10 µM (active); in experiment [2] it was 11.2 µM (active); in experiment [3], 2 µM (active); in experiment [4], 8.91 µM (active); in experiment [5] it was 5.01 µM (active); in [6] it was 10 µM (active). Also, the Potency in experiment [7] was 8.91 µM (active).

For `CN1CCc2cc(Cl)c(O)cc2[C@H]2c3ccccc3CC[C@@H]21`, the activity, negative = inhibition in experiment [1] (parasite line B) is -29.7%. Besides, the Potency in experiment [3] is 11.2 µM (active). The Potency entry in experiment [8] is “inactive”.
